# Source: PubChem BioAssay (Tox21)
# Where “and” joins values, the source holds several entries; their conditions need not be identical. Equal values may be shown once. Inconclusive results are not listed. Entries that show only a call come without a potency. Some structures have more than one record in an assay (separate samples or runs), and their calls can disagree. Calls of active or inactive are those of the source. Unless noted, calls come from the whole dose curve; as a rule, active = well fitted curve in the direction sought with a large enough effect in the repeat runs; inconclusive = weak or mixed curves; inactive = no such curve, though single readings can be large; an effect the other way counts as inactive or inconclusive.
# What was measured:
# [1] = qHTS assay to identify small molecule agonists of the estrogen receptor beta (ER-beta) signaling pathway - cell viability counter screen (AID 1259380); note: nearly all actives have a fitted effect of over 30% in size; note: potency is the fitted concentration of half-maximal effect
# Procedure, shortened: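 HEK293T ER-beta-UAS-bla; 2% CS-FBS; 6 hr pre-plate, 16 hr cpd at 37C/5% CO2; LiveBLAzer read first, then CellTiter-Glo 30 min RT, luminescence.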
# [2] = qHTS assay to identify small molecule antagonists of the estrogen receptor beta (ER-beta) signaling pathway - cell viability counter screen (AID 1259382); note: nearly all actives have a fitted effect of over 55% in size; note: potency is the fitted concentration of half-maximal effect
# Procedure, shortened: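 Cells: ER-beta-UAS-bla HEK293T, 2,000/well, 2% CS-FBS, 6 hr settle. Cpd + E2 (1nM final), 16 hr, 37C/5% CO2. Bla FRET substrate 2 hr RT, then CellTiter-Glo 30 min RT, luminescence.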
# [3] = target: Estrogen receptor (Homo sapiens) (UniProt P03372); assay: qHTS assay to identify small molecule agonists of the estrogen receptor alpha (ER-alpha) signaling pathway in the presence of an antagonist (AID 1259383; calls by dose curve; note: top concentration of the series differs between compounds; nearly all actives have a fitted effect of over 15% in size)
# Procedure, shortened: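 VM7Luc4E2, endog. ER-alpha + 4×ERE-luc; charcoal-stripped FBS, phenol red-free, 5 d; 24hr plating; +10.0nM ICI-182,780 (final); cpds 15 conc, 22hr, 37C/5% CO2; ONE-Glo luminescence.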
# [4] = qHTS assay to identify small molecule agonists or antagonists of the thyroid stimulating hormone receptor (TSHR) signaling pathway - wild type cell line counter screen (AID 1259384; calls by dose curve)
# Procedure, shortened: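 Counter screen in untransfected Hek293: compounds (15-point titration, triplicate) plus phosphodiesterase inhibitor Ro20-1724 added after 18 h plating; 30 min RT. Intracellular cAMP via competitive d2/cryptate immunoassay, 1 h incubation.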
# [5] = qHTS assay to identify small molecule agonists of the estrogen receptor alpha (ER-alpha) signaling pathway in the presence of an antagonist - cell viability counter screen (AID 1259386);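 note: series mostly up to about 92 µM; cells exposed to compounds for 22 h at 37 °C before the viability read; nearly all actives have a fitted effect of over 30% in size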
# Procedure, shortened: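 VM7Luc4E2, stripped-serum pre-culture 5 d; 24hr plating; +ICI-182,780 10.0nM final; cpds 15 conc, 22hr, 37C/5% CO2; CellTiter-Fluor added at 21hr, fluorescence 1hr later.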
# [6] = target: Progesterone receptor (Homo sapiens) (UniProt P06401); assay: qHTS assay to identify small molecule agonists of the progesterone receptor (PR) signaling pathway (AID 1346784; calls by dose curve; note: nearly all actives have a fitted effect of over 30% in size)
# Procedure, shortened: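 Beta-lactamase reporter read-out: after 16 hr compound treatment at 37C and a further 2 hr at room temperature with LiveBLAzer B/G FRET substrate, fluorescence was measured in PR-UAS-bla HEK 293T cells grown in 2% charcoal-stripped serum.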
# [7] = qHTS assay to identify small molecule agonists of the progesterone receptor (PR) signaling pathway - cell viability counter screen (AID 1346799; calls by dose curve; note: nearly all actives have a fitted effect of over 45% in size; note: potency is the fitted concentration of half-maximal effect)
# Procedure, shortened: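 Luminescence from CellTiter-Glo, added after the beta-lactamase FRET read in the same wells, gave cytotoxicity in PR-UAS-bla HEK293T cells treated with compounds for 16 hr at 37C.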
# [8] = qHTS assay to identify small molecule antagonists of the TGF-beta/Smad signaling pathway - cell viability counter screen (AID 1346824); note: nearly all actives have a fitted effect of over 50% in size
# Procedure, shortened: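 Cytotoxicity counter-screen run in the same wells as the beta-lactamase Smad reporter read: CellTiter-Glo luminescence after 30 min at room temperature. HEK 293T SBE-bla cells had 5 hr compound exposure at 37 C with TGF-beta1 (0.25 ng/mL stock).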
# [9] = qHTS assay to identify small molecule agonists of the TGF-beta/Smad signaling pathway - cell viability counter screen (AID 1346829); note: top concentration of the series differs between compounds; nearly all actives have a fitted effect of over 45% in size
# Procedure, shortened: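 Same-well cytotoxicity: CellTiter-Glo added after the 2 hr room-temperature beta-lactamase substrate step, luminescence measured 30 min later; cells had 5 hr of compound at 37 C.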
# [10] = qHTS assay to identify small molecule agonists of the TGF-beta/Smad signaling pathway (AID 1346859; active = well fitted activation curve with a large enough effect in the signal ratio in the repeat runs, not every such curve was filed as active; the % refers to the signal ratio; note: series mostly up to about 77 µM)
# Procedure, shortened: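 SBE-bla HEK 293T, 4,000 cells/well, plated o/n; cpd in DMSO, 5 hr, 37 C/5% CO2; B/G FRET substrate 2 hr RT; ex 405, em 460/530 nm.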
# [11] = target: Thyrotropin-releasing hormone receptor (Homo sapiens) (UniProt P34981); assay: qHTS assay to identify small molecule antagonists of the thyrotropin-releasing hormone receptor (TRHR) signaling pathway (AID 1346877; active = well fitted inhibition curve with a large enough effect in the repeat runs, not every such curve was filed as active; note: series mostly up to about 51 µM)
# Procedure, shortened: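 Intracellular calcium fluorescence, read kinetically every second over 3 min, reports TRH-evoked signalling in HEK293 cells carrying TRHR. Test compounds were added 5 min ahead of a 1 nM TRH challenge.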
# [12] = target: Thyrotropin-releasing hormone receptor (Homo sapiens) (UniProt P34981); assay: qHTS assay to identify small molecule agonists of the thyrotropin-releasing hormone receptor (TRHR) signaling pathway (AID 1346891; calls by dose curve; note: series mostly up to about 58 µM)
# Procedure, shortened: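 Intracellular calcium rise, read as fluorescence every second for 3 min, served as the agonist signal in dye-loaded HEK293 cells expressing TRHR; each compound ran at 15 concentrations in triplicate.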
# [13] = Human pregnane X receptor (PXR) small molecule agonists, qHTS cell viability counter screen (AID 1346977); note: nearly all actives have a fitted effect of over 50% in size; note: potency is the fitted concentration of half-maximal effect
# Procedure, shortened: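 PXR-Luc HepG2, 2,000 cells/well, 5% charcoal-stripped FBS; 5hr settle; cpd 24hr, 37C/5% CO2; CellTiter-Fluor at 23hr, read 1hr later (fluorescence).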
# [14] = Caspase-3/7 induction in HepG2 cells by small molecules, qHTS assay (AID 1346978); note: nearly all actives have a fitted effect of over 15% in size
# Procedure, shortened: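 Caspase-3/7 induction was measured by Caspase-Glo 3/7 luminescence (30 min, room temperature) after a 17 hr compound exposure of wild-type HepG2 cells seeded at 2,000 per well and pre-incubated 5 hr.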
# [15] = Caspase-3/7 induction in CHO-K1 cells by small molecules, qHTS cell viability counter screen (AID 1346979); note: nearly all actives have a fitted effect of over 35% in size; note: potency is the fitted concentration of half-maximal effect
# Procedure, shortened: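 Cells (CHO-K1, wild type) are plated at 1,500 per well and incubated 5hr. Test compounds in DMSO are then pinned in, followed by 16hr at 37C and 5% CO2. Viability is read by CellTiter-Fluor fluorescence after 1hr.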
# [16] = Caspase-3/7 induction in CHO-K1 cells by small molecules, qHTS assay (AID 1346980); note: nearly all actives have a fitted effect of over 15% in size
# Procedure, shortened: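 Luminescent Caspase-Glo 3/7 read (30min, room temperature) quantified apoptosis induction. Cells were wild-type CHO-K1, treated with compound for 17hr at 37 C and 5% CO2.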
# [17] = Caspase-3/7 induction in HepG2 cells by small molecules, qHTS cell viability counter screen (AID 1346981); note: series mostly up to about 92 µM; nearly all actives have a fitted effect of over 30% in size
# Procedure, shortened: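 HepG2, WT, 2,000 cells/well; 5 hr pre-incubation 37 C/5% CO2; compound pin-transferred from DMSO; 16 hr exposure; CellTiter-Fluor, 1 hr; fluorescence read.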
# [18] = target: Progesterone receptor (Homo sapiens) (UniProt P06401); assay: qHTS assay to identify small molecule antagonists of the progesterone receptor (PR) signaling pathway (AID 1346795; active = well fitted inhibition curve with a large enough effect in the signal ratio in the repeat runs, not every such curve was filed as active; the % refers to the signal ratio; note: potency is the fitted concentration of half-maximal effect)
# Procedure, shortened: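 Read-out is fluorescence from the LiveBLAzer B/G FRET substrate, cleaved by a UAS-controlled beta-lactamase in PR-UAS-bla HEK293T cells after 16 hr exposure to compound plus 1 nM promegestone (final), followed by 2 hr at room temperature.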
# [19] = qHTS assay to identify small molecule antagonists of the progesterone receptor (PR) signaling pathway - cell viability counter screen (AID 1346798); note: nearly all actives have a fitted effect of over 50% in size; note: potency is the fitted concentration of half-maximal effect
# Procedure, shortened: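 HEK293T PR-UAS-bla, 2% charcoal-stripped FBS; 4 hr pre-plate; cpd + R5020, 16 h 37C; LiveBLAzer read first; then CellTiter-Glo 30 min RT, luminescence.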
# Sequence of Thyrotropin-releasing hormone receptor (Homo sapiens) (P34981 whole entry, looked up): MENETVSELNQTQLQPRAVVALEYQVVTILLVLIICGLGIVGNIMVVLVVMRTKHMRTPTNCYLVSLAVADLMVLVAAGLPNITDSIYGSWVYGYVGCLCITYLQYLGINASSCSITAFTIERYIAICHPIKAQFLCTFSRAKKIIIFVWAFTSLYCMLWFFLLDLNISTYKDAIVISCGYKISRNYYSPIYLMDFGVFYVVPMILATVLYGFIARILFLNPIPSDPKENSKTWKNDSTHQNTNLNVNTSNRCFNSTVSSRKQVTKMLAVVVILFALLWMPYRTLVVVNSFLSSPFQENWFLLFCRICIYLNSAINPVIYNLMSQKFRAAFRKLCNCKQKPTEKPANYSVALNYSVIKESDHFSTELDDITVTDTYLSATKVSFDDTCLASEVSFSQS
# Sequence of Estrogen receptor (Homo sapiens) (P03372 whole entry, looked up): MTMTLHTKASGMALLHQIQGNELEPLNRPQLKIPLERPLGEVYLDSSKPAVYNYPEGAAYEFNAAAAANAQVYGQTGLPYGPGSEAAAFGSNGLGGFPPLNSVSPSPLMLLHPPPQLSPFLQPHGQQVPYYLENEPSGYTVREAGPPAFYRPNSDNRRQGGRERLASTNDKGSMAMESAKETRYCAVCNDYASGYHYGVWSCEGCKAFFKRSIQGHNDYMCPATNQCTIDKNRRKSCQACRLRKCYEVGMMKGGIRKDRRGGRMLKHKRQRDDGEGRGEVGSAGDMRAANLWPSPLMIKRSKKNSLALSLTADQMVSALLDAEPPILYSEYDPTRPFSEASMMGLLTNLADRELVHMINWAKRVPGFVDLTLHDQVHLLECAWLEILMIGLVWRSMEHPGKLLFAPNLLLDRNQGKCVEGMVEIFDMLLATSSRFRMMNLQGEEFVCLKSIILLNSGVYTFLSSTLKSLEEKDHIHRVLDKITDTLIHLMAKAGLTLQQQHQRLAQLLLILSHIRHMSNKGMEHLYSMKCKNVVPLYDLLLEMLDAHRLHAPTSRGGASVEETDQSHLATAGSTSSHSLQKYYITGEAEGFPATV
# Sequence of Progesterone receptor (Homo sapiens) (P06401 whole entry, looked up): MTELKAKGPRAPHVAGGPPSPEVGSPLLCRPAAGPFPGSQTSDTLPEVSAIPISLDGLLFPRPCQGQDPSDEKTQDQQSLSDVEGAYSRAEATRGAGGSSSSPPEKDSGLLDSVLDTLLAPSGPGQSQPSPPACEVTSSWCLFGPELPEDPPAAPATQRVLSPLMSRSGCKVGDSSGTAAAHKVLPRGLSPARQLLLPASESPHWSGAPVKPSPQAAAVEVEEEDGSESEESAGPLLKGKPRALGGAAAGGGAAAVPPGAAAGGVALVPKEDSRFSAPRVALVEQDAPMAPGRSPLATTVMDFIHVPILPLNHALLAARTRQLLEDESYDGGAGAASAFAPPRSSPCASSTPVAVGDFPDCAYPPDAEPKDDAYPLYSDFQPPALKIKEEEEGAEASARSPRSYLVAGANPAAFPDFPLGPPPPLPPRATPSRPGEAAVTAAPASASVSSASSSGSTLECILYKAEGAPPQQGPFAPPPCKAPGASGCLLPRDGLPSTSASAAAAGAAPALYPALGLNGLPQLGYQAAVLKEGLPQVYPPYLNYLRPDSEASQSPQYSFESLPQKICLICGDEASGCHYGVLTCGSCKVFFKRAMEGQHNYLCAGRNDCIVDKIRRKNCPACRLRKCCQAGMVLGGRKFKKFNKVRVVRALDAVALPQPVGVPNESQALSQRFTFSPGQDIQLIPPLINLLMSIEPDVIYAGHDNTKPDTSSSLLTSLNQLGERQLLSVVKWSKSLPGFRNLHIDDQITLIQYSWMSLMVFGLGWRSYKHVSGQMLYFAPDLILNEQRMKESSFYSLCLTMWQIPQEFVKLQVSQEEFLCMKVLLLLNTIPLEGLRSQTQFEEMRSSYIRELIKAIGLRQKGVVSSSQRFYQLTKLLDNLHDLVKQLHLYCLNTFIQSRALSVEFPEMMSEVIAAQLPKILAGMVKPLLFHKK
SMILES,Potency [1],Potency [2],Potency [3],Potency [4],Potency [5],Potency [6],Potency [7],Potency [8],Potency [9],Potency [10],Potency [11],Potency [12],Potency [13],Potency [14],Potency [15],Potency [16],Potency [17],Potency [18],Potency [19]
C[C@]12CCC(=O)C=C1CC[C@@H]1[C@@H]2CC[C@]2(C)C(=O)CC[C@@H]12,53.5 µM (active) and 54.5 µM (active),47.7 µM (active) and inactive,inactive,inactive,inactive,inactive,inactive and 61.1 µM (active),inactive,inactive,inactive,inactive,inactive,inactive,inactive,23.9 µM (active) and inactive,inactive,inactive,,
Cc1cc(Cl)ccc1N,inactive,inactive,,inactive,inactive,inactive,inactive,inactive,inactive,inactive,inactive,inactive,inactive,inactive,inactive,inactive,inactive,inactive,inactive
C=CCOC(Cn1ccnc1)c1ccc(Cl)cc1Cl (stereo not drawn),27.4 µM (active) and 24.3 µM (active),30.7 µM (active) and inactive,,inactive,inactive,inactive,27.4 µM (active) and 21.7 µM (active) and 18.8 µM (active),inactive,inactive,inactive,inactive,inactive,48.6 µM (active),inactive,48.7 µM (active) and 38.6 µM (active),inactive,inactive,6.13 µM (active) and 6.68 µM (active),24.4 µM (active) and 15.4 µM (active) and 11.9 µM (active)
